Data: article PMC4336329 (PLoS ONE, 2015)
The whole screen tested about 310,000 compounds, of which about 14,000 (4.5%) showed an effect of 50% or more. The effect is printed as a negative number. Shown is part of a subset that was picked to be rich in strong results.

Each molecule was assayed against human ether-à-go-go-related gene (hERG) potassium channel (human, UniProt Q12809) (assay: primary screen, population patch clamp on CHO cells stably expressing hERG; higher = less effect of the substance).
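Note: peak tail current of the secondary pulse compared with the same well before compound.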

Chain of human ether-à-go-go-related gene (hERG) potassium channel (Q12809 whole entry, looked up): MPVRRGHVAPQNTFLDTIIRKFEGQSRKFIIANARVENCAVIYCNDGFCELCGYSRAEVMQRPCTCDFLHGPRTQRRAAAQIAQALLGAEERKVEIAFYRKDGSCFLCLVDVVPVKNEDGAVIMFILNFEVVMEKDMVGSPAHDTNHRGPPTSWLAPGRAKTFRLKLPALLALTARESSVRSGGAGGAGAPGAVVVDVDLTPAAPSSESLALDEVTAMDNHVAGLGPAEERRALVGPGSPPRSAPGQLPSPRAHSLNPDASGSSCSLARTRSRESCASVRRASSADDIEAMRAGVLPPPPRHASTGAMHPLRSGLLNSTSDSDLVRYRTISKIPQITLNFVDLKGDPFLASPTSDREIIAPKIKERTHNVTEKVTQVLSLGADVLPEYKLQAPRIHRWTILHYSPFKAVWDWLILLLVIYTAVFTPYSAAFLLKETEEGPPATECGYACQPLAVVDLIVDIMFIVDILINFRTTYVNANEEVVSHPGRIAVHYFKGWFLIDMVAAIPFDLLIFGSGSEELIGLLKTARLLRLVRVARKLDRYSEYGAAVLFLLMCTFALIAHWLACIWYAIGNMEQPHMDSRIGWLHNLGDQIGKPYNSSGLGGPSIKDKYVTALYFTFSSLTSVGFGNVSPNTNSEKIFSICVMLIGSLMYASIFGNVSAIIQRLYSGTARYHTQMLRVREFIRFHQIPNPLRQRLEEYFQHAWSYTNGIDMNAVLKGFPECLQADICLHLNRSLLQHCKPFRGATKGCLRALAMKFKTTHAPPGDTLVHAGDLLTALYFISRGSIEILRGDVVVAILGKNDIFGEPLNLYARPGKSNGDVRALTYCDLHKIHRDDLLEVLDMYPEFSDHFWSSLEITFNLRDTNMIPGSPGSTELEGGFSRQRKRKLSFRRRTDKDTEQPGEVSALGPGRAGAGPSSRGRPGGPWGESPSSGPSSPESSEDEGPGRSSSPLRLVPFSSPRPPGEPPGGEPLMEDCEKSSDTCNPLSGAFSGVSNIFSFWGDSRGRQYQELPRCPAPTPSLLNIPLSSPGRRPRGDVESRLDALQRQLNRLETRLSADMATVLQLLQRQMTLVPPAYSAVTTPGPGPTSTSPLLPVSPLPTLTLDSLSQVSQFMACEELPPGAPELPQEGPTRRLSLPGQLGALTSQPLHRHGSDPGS

Structure (SMILES) | hERG current change (%, negative = inhibition) at 10uM [%]
O=C(O)c1ccc(NS(=O)(=O)c2ccc3c(c2)OCCCO3)cc1 | 4.23
O=C(Cc1ccc(Cl)cc1)c1c[nH]c(C(=O)NCc2cccnc2)c1 | -0.756
CN(CC(=O)N1CCc2ccccc21)S(=O)(=O)c1cccs1 | -22
Cc1nc2ccccc2c(=O)n1-c1ccccc1[N+](=O)[O-] | 17.2
COc1ccc(NC(=O)CN2CCCCCC2)cc1OC | 3.79
O=S(=O)(c1ccccc1)N1CCN(Cc2ccccc2)CC1 | 19.3
CC(C)(C)NC(=O)NC(=O)C[n+]1ccc(Cc2ccc([N+](=O)[O-])cc2)cc1.[Cl-] | -5.27
Clc1ccc(-c2c[n+]3c(n2-c2ccccc2)SCC3)cc1.[Cl-] | -62.7
Cc1ccc(C(=O)C(OC(=O)CNC(=O)c2ccc(Cl)cc2)c2ccccc2)cc1 (centres unmarked) | 2.15
COc1ccc(N(C(=O)c2snc(C(N)=O)c2N)C(C(=O)NC2CCCC2)c2cccs2)cc1OC (centres unmarked) | -1.74
CCCOc1ccc(C(=O)OCCN(CC)CC)cc1N.Cl | -51.9
C=CCNC(=O)C1CC2Cn3c(nc4cc5ccccc5cc43)C2N1C (centres unmarked) | -16.2
CCC(=O)c1c[nH]c(C(=O)NCCc2ccccn2)c1 | 3.31
O=C(COC(=O)c1ncc(Cl)c(Cl)c1Cl)NCc1ccccc1 | 2.42
CCCCN(CCCC)c1cc(C)nc(-c2ccccc2O)n1 | 16.8
COc1cc(C)c(CNc2cccc(C)c2)cc1C | 2.74
CCN(CC)CCCN=Cc1c(O)n(Cc2ccccc2)c(=O)c2ccccc12 | -76.7
Cc1ccc(Cc2nnc(SCC(=O)Nc3c(C)cccc3C)[nH]c2=O)cc1 | -9.17
O=C(O)Cc1sc(NCCc2ccccc2)nc1-c1ccc(F)cc1 | 3.77
O=C(O)/C=C\C(=O)Nc1ccc(N2CCN(c3cccc(Cl)c3)CC2)cc1 | 10.2
Cc1ccc(C(=O)C(C)OC(=O)Cc2c[nH]c3ccccc23)cc1 (centres unmarked) | 1.64
Cn1cc2cccc([N+](=O)[O-])c2n1 | 2.69

Structure (SMILES) | hERG current change (%, negative = inhibition) at 10uM [%]
O=C(OCC(=O)N1CCN(C(=O)c2ccco2)CC1)c1cc(-c2ccco2)nc2ccccc12 | -69.7
COc1cc(OC)c(/C=N/NC(=O)c2ccc(Cn3nc([N+](=O)[O-])cc3C)cc2)c(OC)c1 | -37.1
O=C(NCc1ccccc1)c1cccc(S(=O)(=O)N2CCCCC2)c1 | -52.5
Cc1ncc(CN2CCC(N3CCC(C(=O)N4CCCC4)CC3)CC2)s1 | -18.1
CC(C)c1ccccc1NS(=O)(=O)c1cccs1 | 17.8
COc1cccc(CNC(=O)Cc2c(C(=O)O)[nH]c3ccccc23)c1 | 8.83
Cc1nc2ccccc2n1-c1nc(-c2ccco2)cc(C(F)(F)F)n1 | 5.46
C=CCc1cc(Cl)ccc1OCCNCCCOC.O=C(O)C(=O)O | -37.9
CCCC1CCC(c2nc(-c3cccnc3)no2)CC1 (centres unmarked) | 2.03
O=C(COC(=O)c1ccc(O)cc1)Nc1cc(C(F)(F)F)ccc1N1CCOCC1 | -25
CCN(C1CCCCC1)S(=O)(=O)c1ccc(C(=O)O)cc1 | 6.74
Cc1cc(C)c(C)c(S(=O)(=O)NCCCN2CCOCC2)c1C | 13.6
CN(CC(=O)Nc1c(Cl)cccc1Cl)C(=O)c1ccncc1 | 19.4
C=CCn1c2ccccc2c2nnc(SCC(=O)NC(C(=O)OC)C(C)C)nc21 (centres unmarked) | -15.1
COc1ccc(N2CCN(C(=O)CCS(=O)(=O)c3ccc(OC)cc3)CC2)cc1 | -19.3
COc1ccc(CCNc2ncnc3c2oc2ccccc23)cc1OC.Cl | 0.357
COc1ccc(N2C(=O)C3C(C2=O)C3(c2ccccc2)c2ccccc2)cc1 (centres unmarked) | 0.0654
COc1ccc(CCNC(=O)c2c(C)nc3ccccn23)cc1OC | -64.3
O=C1C2C3C=CC(C3)C2C(=O)N1c1cccc2ccccc12 (centres unmarked) | 18.7
O=C(Nc1ncccc1O)c1ccc(Cl)c(S(=O)(=O)N2CCCCC2)c1 | -16.1
COc1cccc(OCCCCN2CC(C)OC(C)C2)c1.O=C(O)C(=O)O (centres unmarked) | -4.73
Cc1ccc([N+](=O)[O-])c(OCCN2CCc3ccccc3C2)c1.O=C(O)C(=O)O | -23.3

Structure (SMILES) | hERG current change (%, negative = inhibition) at 10uM [%]
N/C(Cc1ccc([N+](=O)[O-])cc1)=N\OC(=O)COc1ccc2ccccc2c1 | -14.4
O=C(O)/C=C/C(=O)NC1CC1 | 41.9
OC1CCN(Cc2ccc3ccccc3c2)CC1 | 13.4
Clc1ncc(CSc2ccccc2)s1 | 3.25
O=C(COC(=O)CSc1ccc(F)cc1)NNC(=O)c1ccc([N+](=O)[O-])cc1 | -30.2
COc1ccccc1NS(=O)(=O)c1cccc(C(=O)NC2CCN(Cc3ccccc3)CC2)c1 | -56
COc1ccc(C2CC(=O)C(C=NCCN3CCN(C(=S)Nc4ccccc4)CC3)=C(O)C2)cc1 (centres unmarked) | -32.8
CCN1C(=O)/C(=C\C=C2/C=CC=CN2CC)SC1=S | -5.68
COc1ccccc1N1CCN(C/C(C)=C/c2ccccc2)CC1 | -63.4
CCOC(=O)c1nc(C)n(-c2ccc(Cl)cc2Cl)n1 | 8.75
CCOc1ccc(C(=O)CN2CCN(S(=O)(=O)c3ccc(OC)cc3)CC2)cc1 | -61.7
CCOc1ccc(S(=O)(=O)N2CCN(S(=O)(=O)c3ccc(C(C)=O)cc3)CC2)cc1 | 0.493
COC(=O)/C=C1/SC(=NC(=O)c2ccc(Cl)cc2)NC1=O | 26.7
O=[N+]([O-])c1ccccc1OCC(O)CN1CCN(CC(O)COc2ccccc2[N+](=O)[O-])CC1 (centres unmarked) | -60.2
O=C(NCc1cccnc1)C1CCCN(S(=O)(=O)c2ccc(Cl)cc2)C1 (centres unmarked) | -26.9
Cc1ccc(SCC2=NNC(=O)C2)cc1 | -3.78
Cc1cc(C)c2nc(N(CCCN(C)C)C(=O)C3=COCCO3)sc2c1.Cl | -65.9
Cc1cnc(C(=O)N2CCc3c([nH]c4ccccc34)C2c2ccc(F)cc2)cn1 (centres unmarked) | -39.8
O=C(O)c1ccc2c(c1)S(=O)(=O)c1cc(Cl)ccc1C2=O | 19.5
Cc1ccc(NC(=S)NCCN(C2CCCCC2)C2CCCC2)cc1 | -72
COC(=O)c1[nH]c2cc(OC)ccc2c1NC(=O)CCN1CCSCC1 | 7.01
O=C(COc1cc(Cl)ccc1Cl)Nc1ccc2[nH]c(=O)[nH]c2c1 | 12.8

Structure (SMILES) | hERG current change (%, negative = inhibition) at 10uM [%]
CN(C)c1ccc(/C=N/N(Cc2ccccc2)c2ccccc2)cc1 | 3.54
Cc1nc2ccccc2c(=O)n1NC(=O)c1cccc(Cl)c1 | 13
COc1ccc(S(=O)(=O)N2c3ccccc3NC(=O)CC2C)cc1 (centres unmarked) | 9.7
c1coc(CNc2ncnc3c2oc2ccccc23)c1 | -22.1
O=C(CSc1cccc[n+]1[O-])c1cc2ccccc2o1 | -4.46
O=C(Nc1cccc2[nH]ncc12)c1ccc(F)cc1 | -17.4
O=[N+]([O-])c1ccccc1NCc1ccc(Cl)cc1 | -19.5
O=c1c(Br)c(N2CCCCC2)cnn1-c1ccccc1 | -16.5
COc1ccc2c(c1)c(=O)c(C(=O)c1ccc(F)cc1)cn2CC(=O)Nc1ccc(F)cc1 | -5.61
O=C(Nc1ccnn1C1CCN(Cc2ccc(OC(F)F)cc2)CC1)C1CCCC1 | -75.3
Cl.O=C(CN1CCCC1)NCc1ccccc1 | 15.6
CCCC(=O)N1CCC(CCC(=O)NC2CC2)CC1 | 7.63
CCN(Cc1ccc(OC)c(F)c1)C(=O)c1oc2ccccc2c1COC | -54.6
Cc1ccc(Cn2c(=N)n(CC(O)COc3ccccc3)c3ccccc32)cc1.Cl (centres unmarked) | -68.9
COc1ccc(C)cc1N(CC(=O)N1CCCCCC1)S(C)(=O)=O | 12.2
COc1ccc(C(=O)NCCSc2ccc(C)cc2)cc1 | -11
O=C(N/N=C/c1ccc(OC(=O)c2cccs2)cc1)c1ccc(F)cc1 | 10
CCN(CC)S(=O)(=O)c1cccc(NC(=O)CNC2CCCCCC2)c1.O=C(O)C(=O)O | -60.8
CCC(/C=C1\Sc2ccc(OC)cc2N1CC)=C\c1sc2ccc(OC)cc2[n+]1CCCS(=O)(=O)[O-] | 15
Cc1ccc(C(=O)NCCCNC(=O)c2ccccn2)cc1 | 5.5
